An excerpt weighted towards active compounds, which were near 2.9% of everything screened.
Mcl1 Noxa PPI – disrupts binding of human Mcl-1 to Noxa peptide; inhibition, % at 21.7 µM; AID 1022; Q07820; TR-FRET Mcl-1/Noxa peptide binding, 2 h; 1.5% of 220,000 active;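 active = compounds that cut the protein-peptide binding signal by more than 50% relative to plate controls in a single-dose test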;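 note: His-tagged Mcl-1 with rhodamine Noxa BH3 peptide and terbium anti-His antibody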
Mcl-1 Bim block – inhibitors of Bim-Mcl-1 interaction, human. Q07820. Bead-based flow cytometry, Bim peptide-Mcl-1 binding. inhibition, % at 10 µM. 0.1% of 190,000 active. AID 1009; in the data active = inhibition above about 40%
Pf gamet viab – P. falciparum stage V gametocyte viability inhibition. P. falciparum stage V gametocytes, ATP luminescence, 24 h. AID 743093. inhibition, % at 10.9 µM. 0.065% of 150,000 active;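 active = inhibition above the mean plus 3 SD of compounds within the control limits, set per campaign, cut at about 38% in these data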
Hck Nef HTS – blocks Nef-activated human Hck kinase; 0.68% of 220,000 active; inhibition, % at 20 µM; AID 463187; Recombinant Hck-YEEI plus Nef, Z-Lyte FRET kinase assay; P08631;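 active = Hck-Nef kinase inhibition above about 50%, limit read from the data; inactive = inhibition below that limit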
Target sequence (P08631 whole entry, looked up): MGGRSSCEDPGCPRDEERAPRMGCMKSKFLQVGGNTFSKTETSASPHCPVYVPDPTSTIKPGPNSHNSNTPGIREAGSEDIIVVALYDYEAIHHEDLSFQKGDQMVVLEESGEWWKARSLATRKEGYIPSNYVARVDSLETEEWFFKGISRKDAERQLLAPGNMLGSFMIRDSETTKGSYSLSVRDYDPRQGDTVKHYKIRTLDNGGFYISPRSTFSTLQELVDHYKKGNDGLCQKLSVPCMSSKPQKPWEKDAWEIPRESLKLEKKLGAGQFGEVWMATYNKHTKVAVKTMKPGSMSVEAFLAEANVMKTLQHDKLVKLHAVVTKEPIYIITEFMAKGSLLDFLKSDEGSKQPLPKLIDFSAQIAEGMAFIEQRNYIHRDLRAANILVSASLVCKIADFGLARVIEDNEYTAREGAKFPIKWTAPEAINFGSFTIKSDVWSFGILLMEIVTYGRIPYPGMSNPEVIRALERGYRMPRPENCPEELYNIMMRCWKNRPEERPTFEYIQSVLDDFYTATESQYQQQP
Mcl1-Bid inh – Mcl-1/Bid interaction inhibition; TR-FRET Mcl-1/Bid-Dy647 peptide binding, 1536-well; Q07820; inhibition, % at 21.7 µM; 0.97% of 220,000 active; AID 1021;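 active = compounds that cut the binding signal by more than half at the single screening dose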;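 note: His-tagged Mcl-1 with europium anti-His antibody binding Bid BH3 peptide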
14-3-3 Bad inh – disrupts binding of bovine 14-3-3 zeta to phospho-Bad peptide; P63103; inhibition, % at 21.7 µM; 0.71% of 220,000 active; TR-FRET 14-3-3zeta/Dy647-pBad peptide displacement, 1 h;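 active = inhibition above about 70%, limit read from the data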
Hits are given with their value; – = inactive; · = not tested or not shown; [ ] = remark or other dose.

SMILES	Mcl1 Noxa PPI	Mcl-1 Bim block	Pf gamet viab	Hck Nef HTS	Mcl1-Bid inh	14-3-3 Bad inh
O=C(Nc1ccccc1)c1ccccc1CCc1ccccc1	–	–	·	–	–	–
COc1cc(/C=C(\C#N)c2[nH]nc(N)c2C#N)cc(OC)c1O	56	–	·	–	–	–
CS(=O)(=O)C1=NSC2=NC(=O)/C(=C\c3cccn3-c3ccccc3Cl)C(=N)N21	88.9	–	–	–	–	–
CC(C)c1ccc(CNc2nc3nc4c(c(=O)n3[nH]2)CCC4)cc1	–	–	–	–	–	–
C/C(=N\Nc1nc2c(s1)CCCC2)c1ccccc1	–	–	·	–	–	80[fluorescence artefact?]
O=C(/C=C/Nc1ccc(F)cc1)c1ccco1	–	–	·	–	–	–
O=C(NC(=S)Nc1cc(-c2nc3ccccc3[nH]2)ccc1Cl)c1ccc2c(c1)OCO2	–	–	·	–	59	–
Cc1cc(NCCCCO)n2c(nc3ccccc32)c1C#N	–	–	–	59	–	–
C=CC(=O)NC1CC2CCC1(C)C2(C)C (centres undefined)	–	·	–	–	–	–
Cc1cc(-c2csc(NC(=O)c3ccc(=O)n(C)n3)n2)c(C)n1CC1CCCO1 (centres undefined)	54	–	·	–	–	–
OCC1(CCc2ccccc2)CCN(Cc2cc(Cl)ccc2O)CC1	–	–	·	–	–	–
NC(=O)CC(NC(=O)c1cccc(Br)c1)c1ccc(N2CCC(Br)CC2)c([N+](=O)[O-])c1 (centres undefined)	·	·	–	·	·	·
COc1cc(C2(c3ccc(O)c(OC)c3)C(=O)Nc3c(Br)cc(Br)cc32)ccc1O	·	·	–	·	·	·
O=c1c(Cl)c(N/N=C/c2ccc(Cl)cc2)cnn1-c1ccccc1	73.7	–	–	–	–	–
COc1ccc(C(c2c(O)ccc3ccccc23)N2CCOCC2)c(OC)c1 (centres undefined)	79	–	–	–	–	–
COC(=O)c1ccccc1OCCCCN1CC(C)OC(C)C1 (centres undefined)	–	–	·	–	–	–
CN(C)S(=O)(=O)c1ccc(NC(=O)/C=C/c2ccccc2Cl)cc1	–	–	–	–	–	–
CCC(=O)Nc1ccc(C(=O)Cn2nc(C(=O)O)c3ccccc3c2=O)cc1	56.5	–	–	·	–	–
Cc1ccc2occ(CN3CCN(Cc4ccccc4)CC3)c(=O)c2c1	·	–	·	–	–	71.8
O=c1[nH]c(=O)n(CCc2ccc(F)cc2)c(O)c1C=NCc1ccc2c(c1)OCO2	–	–	–	–	53	–
O=c1cc(CO)oc(C(Nc2ccccn2)c2ccc(F)cc2)c1O (centres undefined)	62	–	·	–	52	–
O=C(CSc1nncc(=O)[nH]1)NCc1ccccc1	–	–	·	–	–	–
C=C(C)C(=O)Nc1cccc(C2=NOC3(C2)C[C@@H](C(N)=O)N(C(=O)/C=C/C=C/C)C3)c1 (some centres undefined)	97.2	·	–	–	–	–
Cc1ccc(C)c(OCC(=O)Nc2ccc3c(c2)OCO3)c1C	–	–	·	–	85	–
CC(=O)N1N=C(c2ccc(Cl)cc2)CC1c1ccco1 (centres undefined)	–	·	–	–	–	–
SMILES	Mcl1 Noxa PPI	Mcl-1 Bim block	Pf gamet viab	Hck Nef HTS	Mcl1-Bid inh	14-3-3 Bad inh
COc1ccc(C2C(C#N)=C(N)OC3=C2C(=O)CC(C)(C)C3)c([N+](=O)[O-])c1OC (centres undefined)	–	–	·	–	–	–
COC(=O)C(C)(C)ONC(=O)Nc1ccc(Br)cc1	–	–	–	–	–	–
COc1ccc(NC(=O)/C(Cl)=C(/Cl)S(=O)Cc2ccc(Cl)cc2)cn1 (centres undefined)	53	–	–	–	–	–
Cc1[nH]c(N=Nc2ccccc2)nc1N=Nc1ccccc1	–	·	–	–	–	–
CN(C)c1ccc(NC(=O)/C=C/c2c(Cl)cccc2Cl)cc1	83	–	–	–	–	–
C=CCSc1nc2c(c(=O)[nH]c(=O)n2C)n1C/C=C(/C)Cl	58	–	–	–	–	–
O=C(NCC1CCCO1)c1ccc(CSCc2cccc(F)c2)o1 (centres undefined)	–	–	–	–	89.5	–
CNc1ccc(Br)cc(C(=O)/C=C/c2cc(OC)ccc2OC)c1=O	86.8	–	–	–	–	–
COc1ccc(NC(=O)/C=C/c2ccco2)cn1	–	–	–	–	–	–

Screens as filed in PubChem.
